Experimental findings from paper PMC4336329 (PLoS ONE, 2015) are described below.

About 14,000 (4.5%) of roughly 310,000 compounds showed an effect of 50% or more. Effects have a minus sign here. Many of the other results were omitted from the sample, so strong results are more common in it than they were.
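Further: peak tail current of the secondary pulse compared with the same well before compound.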

Sequence of human ether-à-go-go-related gene (hERG) potassium channel (Q12809 whole entry, looked up): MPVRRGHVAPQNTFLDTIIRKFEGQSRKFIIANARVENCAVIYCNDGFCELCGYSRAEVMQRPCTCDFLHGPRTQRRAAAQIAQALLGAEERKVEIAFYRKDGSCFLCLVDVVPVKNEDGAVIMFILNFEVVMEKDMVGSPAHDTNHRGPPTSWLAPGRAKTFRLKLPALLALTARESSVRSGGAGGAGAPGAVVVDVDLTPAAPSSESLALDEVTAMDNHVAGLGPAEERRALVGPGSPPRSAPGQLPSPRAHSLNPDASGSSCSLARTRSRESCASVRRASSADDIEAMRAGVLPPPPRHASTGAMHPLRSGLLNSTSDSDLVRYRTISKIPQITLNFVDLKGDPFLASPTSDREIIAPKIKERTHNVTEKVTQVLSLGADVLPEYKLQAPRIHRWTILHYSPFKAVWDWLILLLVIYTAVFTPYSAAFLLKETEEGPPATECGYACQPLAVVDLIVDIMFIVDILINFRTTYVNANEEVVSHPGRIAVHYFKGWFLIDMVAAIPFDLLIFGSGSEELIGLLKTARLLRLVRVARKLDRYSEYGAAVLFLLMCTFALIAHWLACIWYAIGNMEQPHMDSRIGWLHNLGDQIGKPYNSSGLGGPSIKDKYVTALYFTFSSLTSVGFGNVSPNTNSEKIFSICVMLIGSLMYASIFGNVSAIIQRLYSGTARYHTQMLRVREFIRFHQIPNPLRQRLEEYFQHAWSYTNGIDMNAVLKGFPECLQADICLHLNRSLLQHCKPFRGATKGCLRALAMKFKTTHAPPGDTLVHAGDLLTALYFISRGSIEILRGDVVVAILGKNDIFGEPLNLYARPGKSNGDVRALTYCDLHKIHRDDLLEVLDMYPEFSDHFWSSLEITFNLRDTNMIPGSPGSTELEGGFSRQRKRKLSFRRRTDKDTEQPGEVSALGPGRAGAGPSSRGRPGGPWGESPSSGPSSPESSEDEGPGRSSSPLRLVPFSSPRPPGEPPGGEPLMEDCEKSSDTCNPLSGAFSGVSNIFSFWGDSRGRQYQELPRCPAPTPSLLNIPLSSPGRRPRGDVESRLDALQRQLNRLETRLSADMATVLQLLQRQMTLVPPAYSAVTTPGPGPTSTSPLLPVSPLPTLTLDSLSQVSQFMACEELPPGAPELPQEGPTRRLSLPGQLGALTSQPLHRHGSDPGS

The assay concerns the target human ether-à-go-go-related gene (hERG) potassium channel (human, UniProt Q12809). Nature of the assay: primary screen, population patch clamp on CHO cells stably expressing hERG; higher = less effect of the substance.
As to `COc1ccc(C(=O)C2CCCN(Cc3cc(Cl)ccc3O)C2)c(OC)c1` (stereo not drawn), the “hERG current change (%, negative = inhibition) at 10uM” value is reported as -26.8%.
On to `CCCc1cc(N2CCCC(C(=O)Nc3ccc(OC)cc3OC)C2)n2ncnc2n1` (stereo not drawn), for which the “hERG current change (%, negative = inhibition) at 10uM” value is -51.4%.
For the compound `Cc1cccc(C)c1OCC(O)CNS(=O)(=O)c1ccccc1C(=O)N1CCCCC1` (stereo not drawn), the “hERG current change (%, negative = inhibition) at 10uM” value was determined as -10.9%.
In the case of `NC(=O)C(c1ccc(Sc2ccccc2)nn1)c1ccc(Cl)cc1Cl` (stereo not drawn), the “hERG current change (%, negative = inhibition) at 10uM” value is -43.9%.
Next, `Cc1ccc(CNC(=O)c2ccc3c(=O)n(CCCN4CCCC4=O)c(=S)[nH]c3c2)cc1`: 6.41%; `O=C(CCNC(=O)c1ccc([N+](=O)[O-])cc1)Nc1ccc(S(=O)(=O)N2CCOCC2)cc1`: 2.67%.
The value for `Cc1ccc2occ(CN3CCN(Cc4ccccc4)CC3)c(=O)c2c1` was -45.9%; that for `Cc1cnc(C(=O)Nc2ccc(F)cc2)cn1` was -0.2%; that for `c1ccc(-c2csc3ncnc(N4CCc5ccccc5C4)c23)cc1` was -1.81%.
For the compound `O=C(CCCCl)NC1=NN(c2ccccc2)C(=O)C1`, the “hERG current change (%, negative = inhibition) at 10uM” value is -4.99%.
Next, `O=C(NN1C(=O)c2ccccc2NC1c1ccco1)c1ccccc1` (stereo not drawn): -0.469%.
Regarding `Cc1cccc(N2CCN(C(=O)c3ccc4c(c3)CCN4S(C)(=O)=O)CC2)c1C`, the “hERG current change (%, negative = inhibition) at 10uM” value is on record as -14.8%.
Consider `O=C(CCCC(=O)N(CC(=O)NC1CCCCC1)c1cccc(F)c1)Nc1ccccn1`, for which the “hERG current change (%, negative = inhibition) at 10uM” value is listed as -55.3%.
As to `CC(C)N(O)C(=O)NC(C)(C)C`, the “hERG current change (%, negative = inhibition) at 10uM” value is on record as 11.5%.
Regarding `COc1ccc(CN2CC3CC(C2)c2cccc(=O)n2C3)cc1OC` (stereo not drawn), the “hERG current change (%, negative = inhibition) at 10uM” value is given as -5.24%.
Next, `O=[N+]([O-])c1ccc(Sc2n[nH]c(-c3ccco3)n2)nc1`: -0.59%.
Next, `Cc1nn(Cc2ccccc2)c(C)c1NC(=O)CCC(=O)O`: 2.81%; `CC(C)C(=O)Nc1nnc(SCC(=O)NC2CC2)s1`: 12.8%.
Next, `Cc1ccc(S(=O)(=O)Nc2cc(C(=O)Nc3cc(C)cc(C)c3)ccc2Cl)cc1`: -5.44%; `O=C(Nc1cc(-c2nc3ncccc3o2)ccc1Cl)c1ccc2c(c1)OCO2`: 10.2%; `CCOC(=O)N1CCN(C(=O)CSc2nc3c([nH]c4ccccc43)c(=O)n2CCOC)CC1`: -65.1%.
Take `COC(=O)c1ccc(OC)cc1OCC(=O)N1CCN(c2ccc(F)cc2)CC1`: the “hERG current change (%, negative = inhibition) at 10uM” value is -33%.
Regarding `O=C(NCCN1CCCCC1)Nc1ccc(Br)cc1`, the “hERG current change (%, negative = inhibition) at 10uM” value was -52.4%.
Regarding `Cc1ccc(S(=O)(=O)N(Cc2cccc(C(F)(F)F)c2)C(=O)N2CCN(C)CC2)cc1`, the “hERG current change (%, negative = inhibition) at 10uM” value came to 10.3%.
The value for `CCOCCCNC(=S)N1CCCN(c2nc3cc(C)c(C)cc3cc2C#N)CC1` was -36.4%.
The value for `Cc1ccccc1C(=O)c1cccn1CC(=O)NCCCN1CCCCC1` was -41.9%.
With `O=C1c2oc3ccc(Cl)cc3c(=O)c2C(c2cccc(Br)c2)N1CCO` (stereo not drawn), the “hERG current change (%, negative = inhibition) at 10uM” value is reported as -13.1%.
With `O=C(Nc1nc2ccccc2n1Cc1ccc(Cl)cc1)c1ccco1`, the “hERG current change (%, negative = inhibition) at 10uM” value was 5.47%.
Next, `CCN(CC)S(=O)(=O)c1ccc(OC)c(NC(=O)CSc2cc(Cl)ccc2Cl)c1`: -2.76%; `Cn1c(=O)c2c(nc(CN3CCN(C(=O)c4ccco4)CC3)n2CC(N)=O)n(C)c1=O`: 24.4%.
As to `CN1CCC(=NNC(=O)c2ccc(N(Cc3ccc(Cl)cc3)S(C)(=O)=O)cc2)CC1`, the “hERG current change (%, negative = inhibition) at 10uM” value was -38%.
Next, `O=C(CN(Cc1ccc(F)cc1)C(=O)CCC(=O)Nc1ccccn1)NCCc1ccccc1`: -15.7%; `COc1ccc(Cc2ccc(OC)c(N)c2)cc1N`: -52.6%.
Take `Cc1oc(-c2cccs2)nc1CN1CCN(CCC(C)C)C(CCO)C1` (stereo not drawn): the “hERG current change (%, negative = inhibition) at 10uM” value was -27.6%.
The value for `CCN(Cc1ccccc1)C(=O)C1CCN(C/C(C)=C/c2ccccc2)CC1.O=C(O)C(=O)O` was -70.4%; that for `CSC(=NC#N)N1CCN(c2ccccc2)CC1` was -2.95%.
With `CCOC(=O)C1(Cc2ccccc2Cl)CCN(C(=O)CN2CCOC2=O)CC1`, the “hERG current change (%, negative = inhibition) at 10uM” value was 8.88%.
The value for `Cc1ccc[n+](CC(=O)Nc2ccc(C)c(C)c2)c1.[Cl-]` was 10.4%; that for `Cc1ccc(S(=O)(=O)N2CCN(CC(=O)N/N=C\c3ccc(Cl)c([N+](=O)[O-])c3)CC2)cc1` was -30.8%.
Turning to `CCOc1ccccc1NC(=O)CN1CCC(C(=O)c2ccc(OC)cc2)CC1`, the “hERG current change (%, negative = inhibition) at 10uM” value is reported as -65.9%.
Consider `C=CCn1c(=O)c2ccccc2n2c(SCC(=O)NC)nnc12`, for which the “hERG current change (%, negative = inhibition) at 10uM” value is -1.24%.
With `N#C/C(=C\C=C\c1ccccc1)C(=O)NCc1ccco1`, the “hERG current change (%, negative = inhibition) at 10uM” value is recorded as -3.85%.
As for `CCOC(=O)N1CCc2c(sc3[nH]c(=S)[nH]c(=S)c23)C1`, the “hERG current change (%, negative = inhibition) at 10uM” value was found to be 13.4%.
As for `CCOc1ccc2[nH]c3c(NCCN(C)C)ncnc3c2c1`, the “hERG current change (%, negative = inhibition) at 10uM” value was -19%.
On to `CCOc1ccc(CC(=O)Nc2ccc(S(=O)(=O)N3CCCC3)cc2)cc1`, for which the “hERG current change (%, negative = inhibition) at 10uM” value was 10.4%.
